The values that follow come from PubChem BioAssay AID686978 (National Center for Advancing Translational Sciences (NCATS), 2013).

Structures are written as SMILES. “And” between values parts separate entries of the source, which are not always exact repeats. Equal entries are not always repeated. The whole screen tested about 420,000 compounds, of which about 64,000 (15%) were called active. Entries that show only a call come without a potency. Another 27% or so got no clear call; they are omitted. This excerpt belongs to a sample that is enriched for actives. A number with no mark means an inactive call. Calls follow the shape of the dose curve; as a rule, active = well fitted inhibition curve with a large enough effect; inconclusive = small, poorly fitted or top-dose-only effect; inactive = flat fitted curve, though single readings scatter.
Potency is read from the fitted curve at half-maximal effect.

A short description of the experiment: qHTS for Inhibitors of human tyrosyl-DNA phosphodiesterase 1 (TDP1): qHTS in cells in absence of CPT. Also: nearly all actives have a fitted effect of over 55% in size. Conditions: DT40 Tdp1-/- hTDP1 cells, no CPT, ATP luminescence, 48 h; series mostly up to 46.2 µM. The text has this:
Human tyrosyl-DNA phosphodiesterase 1 (TDP1) is a novel repair gene, and we propose to use it as a new target for anticancer drug development. TDP1 is not an essential protein, but under treatment with topoisomerase I poison (camptothecin: CPT), TDP1 works as a critical factor for cell survival. To directly identify novel TDP1 inhibitors active in a cellular environment, we have knocked-out the Tdp1 gene in chicken DT40 cells (Tdp1-/-) and generated a complemented counterpart cells that contains a stable transfection of the human TDP1 gene (Tdp1-/-;hTDP1 cells). For the primary screen, Tdp1-/-;hTDP1 cells will be exposed to small molecules in the presence or absence of CPT, and their growth kinetics will be evaluated after 48 hours by measuring ATP activity. […] The hit compounds will then be evaluated in the presence or absence of CPT using Tdp1-/- cells. […] In tertiary assays, biochemical gel-based assays will be used to assess whether the hit compounds specifically target TDP1.
To this end, we have screened this cell line against the MLSMR in two primary screens. In one screen we add CPT and in the other we screen in the absence of CPT; this AID represents the screen where CPT was absent.
NIH Chemical Genomics Center [NCGC]
NIH Molecular Libraries Probe Centers Network [MLPCN]
Assay Submitter (PI): Yves Pommier, NCI
DT40-hTDP1 cells without 20 nM Camptothecin (add 20 microL of DMSO in 1 L of cell culture medium) were dispensed at 400 cells/5microL/well in tissue culture treated 1536-well white wall/solid bottom assay plates (Greiner Bio-One North America, NC, U.S.A.) using a Multidrop Combi 8 channel dispenser (Thermo Fisher, Waltham, MA, USA). 23 nL compounds and controls were transferred using the pin tool (Kalypsys, San Diego, CA, USA) to the assay plates. The assay plates were then incubated at 37 masculineC for a minimum 48 hr. Three microL of Cell Titer Glo solution was added to the plates and incubated at RT in dark for 30 min. Luminescence was read using ViewLux (Perkin Elmer) with 1 sec exposure slow speed, high gain and 2x binning.
(qHTS replaces the single test concentration by a dilution series.)
With `Oc1ccc2c3c1OC1[C@H](O)CC[C@@]4(O)[C@@H](C2)N(CC2CC2)CC[C@]314` (some centres undefined), the Potency result is “inactive”. With `O=C1NC(=O)N(Cc2ccco2)C(=O)/C1=C\c1cccn1CCOc1ccccc1`, the Potency result is “inactive”. On the same count and under the same terms, the same measure for `O=C(c1cc2nc(-c3ccccc3)cc(-c3ccccc3)n2n1)N1CCC2(CC1)OCCO2`: 23.1 µM (active). Turning to `C/C(CCc1c[nH]c2ccccc12)=N\O`, the Potency entry is “inactive”.

With `CN(C)CC1CCCCC1=O` (centres undefined), the Potency was 13 µM (active). On the same count and under the same terms, the same measure for `NCC(O)c1ccc(O)cc1` (centres undefined): “inactive”; for `Cc1ccc(C(C)C)c(OCC(=O)N2CCN(CC(=O)N3CCOCC3)CC2)c1`: “inactive”; for `O=c1[nH]c(=S)n(C2CC2)c(O)c1/C=N/N1CCOCC1`: “inactive”. As to `CCCCC/C=C\C/C=C\C/C=C\CCCCCCC(=O)NCCO`, the activity change, negative = growth inhibition is -2.66% [at 4.12 µM]. For the molecule `COc1ccc(-n2c(O)c(C(C)=Nc3ccc4c(c3)CCC4)c(=O)[nH]c2=O)cc1`, the Potency result is “inactive”.

As for `Cc1ccc(P(=S)(c2ccc(C)o2)N2CCOCC2)o1`, the Potency result is “inactive”.

Regarding `CCN(Cc1ccccc1)S(=O)(=O)c1ccc2c(c1)CCCN2C(C)=O`, the Potency was 18.4 µM (active). Regarding `Cc1cccc(-n2c(O)c(C=NC34CN5CN(CN(C5)C3)C4)c(=O)[nH]c2=O)c1`, the Potency result is “inactive”. Still for that read-out and setting: the same measure for `O=C(N/N=C/c1ccc([N+](=O)[O-])o1)c1cc([N+](=O)[O-])cc([N+](=O)[O-])c1O`: “inactive”; for `CC1([N+](=O)[O-])COP(=O)(Nc2ccc(F)cc2)OC1` (centres undefined): “inactive”. Still for that read-out and setting: the same measure for `CN(C)c1cccc(C(=O)Nc2nc3ccc(S(=O)(=O)NC(C)(C)C)cc3s2)c1`: 11.6 µM (active); for `CCCC[N+]1(C)C2CC(OC(=O)C(CO)c3ccccc3)CC1C1OC12` (centres undefined): “inactive”. Still for that read-out and setting: the same measure for `CC(C)c1ccc(OCC(=O)N2CCN(C)CC2)c(Br)c1`: “inactive”; for `C[N+]1(C)CCOC(O)(c2ccc(-c3ccc(C4(O)C[N+](C)(C)CCO4)cc3)cc2)C1` (centres undefined): “inactive”. Turning to `CCOCCCNC(=O)c1c(NC(=O)c2nc(SC)ncc2Cl)sc2c1CCCC2`, the Potency was 11.6 µM (active). Same read-out and setting: under `CCN(N=Nc1nonc1OC)c1nonc1OC` stands “inactive”; under `CCC(=NCCCO)c1c(O)n(-c2ccc(OC)cc2)c(=O)[nH]c1=O`, “inactive”.

With `COc1ccc(-c2cc(NC=O)c3ncc(-c4cc(OC)c(OC)c(OC)c4)n3c2)c(OC)c1`, the Potency was 0.82 µM (active). `CC(=O)c1ccc(OC(NC(=O)Cc2ccccc2)C(Cl)(Cl)Cl)cc1` (centres undefined): the Potency result was “inactive”. Still for that read-out and setting: under `CC(=O)NCC1=C(c2ccc3ccccc3c2)C[C@@H]2CC[C@H]1N2Cc1ccco1` stands 23.1 µM (active); under `O=C1C[C@@H]2OCC=C3CN4CC[C@]56c7ccccc7N1[C@H]5[C@H]2[C@H]3C[C@H]46` (tested in a mixture with another compound), “inactive”; under `Cc1cc(C=C2C(=O)NC(=O)NC2=O)c(C)n1-c1ccncc1`, “inactive”. `CC(=O)OC1C2CCC3C1(CC(O)[C@@]1(O)[C@@H](CC(O)C1(C)C)[C@]3(C)O)C[C@@]2(C)O` (some centres undefined): the Potency result is “inactive”. The same measure, in the same setting: the same measure for `CCCN(C/C=C/I)C1CCc2ccc(O)cc2C1` (centres undefined): 20.6 µM (active); for `c1ccc2sc(C3CCCNC3)nc2c1` (centres undefined): “inactive”. Still for that read-out and setting: the same measure for `ClC(Cl)(Cl)c1ccccc1`: “inactive”; for `CCOC(=O)[C@]12Cc3ccccc3[C@H]1N(C1CCCCC1)C(=O)c1cc(OC)ccc12`: 3.66 µM (active); for `O=C(C1CCN(S(=O)(=O)c2ccc(Br)s2)CC1)N1CCN(c2ccccc2)CC1`: 20.6 µM (active). In the case of `O=C(O)/C=C/c1ccc2c(c1)OCO2`, the Potency entry is “inactive”. Still for that read-out and setting: the same measure for `CC(C)(Cc1c[nH]c2ccc(Cl)cc12)NCCOc1ccccc1OCC1CC1`: 26.6 µM (active) and 5.17 µM (active).

In the case of `CC(=O)Cc1ccc(OC(C)C)cc1`, the Potency entry was “inactive”. As for `CN1CCC(OC(=O)c2cccc(F)c2)CC1`, the Potency result is “inactive”. As for `O=c1[nH]c(O)c(C=Nc2cc(F)cc(F)c2)c(=O)[nH]1`, the Potency result is “inactive”. On to `COC1C(O)C(C)OC(OC2CCC3(C=O)C(CCC4C3CCC3(C)C(C5=CC(=O)OC5)CCC43O)C2)C1O` (centres undefined), for which the Potency was 0.206 µM (active). The same measure, in the same setting: the same measure for `CCOP(=O)(OCC)C(O)c1ccc(OC)cc1OC` (centres undefined): “inactive”; for `O=[N+]([O-])c1ccc(Cl)c(Cl)c1`: “inactive”.

For `COc1ccc2[nH]cc(CCNCc3ccc(Br)cc3)c2c1`, the Potency was 10.3 µM (active). Regarding `CC(=NCC1CCCO1)c1c(O)n(-c2ccccc2)c(=O)[nH]c1=O` (centres undefined), the Potency entry is “inactive”.

For `CC(Cc1ccccc1)NC=O` (centres undefined), the Potency entry is “inactive”. Same read-out and setting: the same measure for `CC(C)(c1ccc(OC[C@@H]2CO2)cc1)c1ccc(OC[C@H]2CO2)cc1`: 11.9 µM (active); for `Clc1ccc([C@@H]2C[C@H]3CC[C@@H]2N3)cn1`: “inactive”; for `CC(CCC(=O)O)C1CCC2C3C(O)C[C@@H]4CC(O)CC[C@@]4(C)C3CC[C@@]12C` (some centres undefined): “inactive”. Regarding `CC(C)(C)[C@]1(O)C[C@@H]2OC(=O)C[C@@]23C(=O)O[C@@H]2OC(=O)[C@H](O)[C@]213`, the Potency result was “inactive”. The same measure, in the same setting: under `COC1CC(OC2CC[C@@]3(C=O)C4CC[C@]5(C)C(C6=CC(=O)OC6)CC[C@@]5(O)C4CC[C@]3(O)C2)OC(C)C1O` (some centres undefined) stands 0.92 µM (active).
